Measurements as given in PubChem BioAssay AID1578 (Sanford-Burnham Center for Chemical Genomics, 2009).
Several values for one entry are separate records, joined by “and”; a condition that tells them apart may be missing. Equal entries are not always repeated. About 3,000 (1%) of roughly 290,000 compounds were called active. Only a selection was taken, and actives are over-represented in it overall. A number with no mark means an inactive call. Rule as the data show it: active = inhibition mostly above about 36% (no sharp cut-off); inactive = mostly below about 34%.

Experiment: NOD1 signaling inhibitors, primary screen, cell-based, luminescence, uHTS (AID 1578);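 also: HEK-293T reporter cells stimulated with the NOD1 agonist gamma-tri-DAP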
Conditions: NOD1-driven NF-kB luciferase reporter cells, at 4 µM, active compounds read high

Row | SMILES | inhibition
1 | COc1ccccc1N1CCN(c2ccc([N+](=O)[O-])cc2Cl)CC1 | 7.1%
2 | Cc1ccc(C(=O)Nc2ccc(-c3csc(C)n3)cc2)cc1 | -53.9%
3 | Nc1nnc(SCc2nnc(-c3ccccc3)o2)s1 | -21%
4 | Nc1nnc(SCc2c(F)cccc2Cl)s1 | -8.2%
5 | COc1cc(/C=C2/CC/C(=C/c3ccc(O)c(OC)c3)C2=O)ccc1O | 20.8%
6 | COc1ccc2sc3ccccc3c(=O)c2c1 | -32.1%
7 | CCOc1ccc(NC(=O)C2CC(=O)N(C)C(=Nc3ccc4c(c3)OCO4)S2)cc1 (stereo unspecified) | -34.5%
8 | CCN(CC)S(=O)(=O)c1cc([N+](=O)[O-])ccc1NNC(=O)Nc1ccc(F)cc1 | 2%
9 | CCc1cccc(NC(=O)c2sc3nc4n(c(=O)c3c2C)CCC4)c1 | -29.9%
10 | Cc1ccc2nc(NCC(=O)NN)nc(-c3ccccc3)c2c1 | -11.2%
11 | CCOC(=O)CNC(=O)C(CC(N)=O)NC(=O)OC(C)(C)C (stereo unspecified) | -7.6%
12 | CCCN1C(=O)/C(=C/c2nc3ccccc3c(=O)[nH]2)c2ccccc21 | -6.3%
13 | CCN(CC)C(=S)Sc1c(-c2ccccc2)c2cc(Cl)ccc2[nH]c1=O | 78.1% (active)
14 | CCOC(=O)Cn1nc(-c2ccccc2)c2ccccc2c1=O | -6.3%
15 | Brc1c(CSc2nc3ccccc3o2)nc2ncccn12 | -66.9%
16 | CCOC(=O)Cn1c(=O)oc2cc(S(=O)(=O)N(C)c3ccc(OC)cc3)ccc21 | 3.5%
17 | COc1cc(Br)c(CN2CCCN(C)CC2)cc1OC | -24.3%
18 | CC(Nc1nc(-c2ccccc2F)nc2ccccc12)c1ccccc1 (stereo unspecified) | -6.1%
19 | Clc1nc(-c2cccnc2)nc2scc(-c3ccccc3)c12 | -5%
20 | Cc1[nH]c2ccccc2c1C(=O)/C=C/c1ccccc1Cl | -24.5%
21 | COc1ccc(-c2c3c(nc4sc5c(=O)[nH]c(C)nc5c24)CCC3)cc1 | -23.6%
22 | O=C(c1cccc(Oc2ccc([N+](=O)[O-])cc2Cl)c1)N1CCOCC1 | -7.9%

Row | SMILES | inhibition
23 | Cc1ccc(NC2=CC(=O)CC(c3ccc(Cl)cc3)C2)cc1 (stereo unspecified) | -10.3%
24 | COc1ccc(OCC(=O)NNC(=S)NC(=O)c2ccc(Br)o2)cc1 | -38.4%
25 | CCn1c(C)cc(/C=C2\NC(=O)N(CC(=O)Nc3cccc(C)c3)C2=O)c1C | 9.5%
26 | CCCCOc1ccc(CN2CCSCC2)cc1 | -28.4%
27 | COc1ccc(NC(=O)Cc2c(F)c(F)c(F)c(F)c2F)cc1OC | 2.8%
28 | COc1ccc(NC(=O)CCNS(=O)(=O)c2cccc3nsnc23)cc1 | -14.3%
29 | c1ccc(-c2nnsc2-c2ccccc2)cc1 | 6.7%
30 | Cc1ccc(CN(C)C(=O)CCc2c[nH]c3ccccc23)o1 | -18.4%
31 | Cc1nc(N2CCN(c3ccccc3)CC2)[nH]c(=O)c1Cc1ccccc1 | 8.4%
32 | O=C(CN1CCN(c2ccc(F)cc2)CC1)Nc1cc(C(F)(F)F)ccc1Cl | -11.8%
33 | Cc1cc(C)cc(C(=O)NC2CC(C)(C)NC(C)(C)C2)c1 | -11.3%
34 | CC(C)(C)NC(=O)COC(=O)c1ccccc1NC(=O)c1ccco1 | -42.8%
35 | COc1ccc(CNc2cccc3[nH]c(C(F)(F)F)nc23)cc1 | 6%
36 | Cc1ccc(S(=O)(=O)NCc2ccc(C(=O)N3CCCC3)cc2)cc1 | -46%
37 | Cc1nc(N2CCN(S(=O)(=O)c3ccc(Br)cc3)CC2)c2c(C)c(C)sc2n1 | 3.7%
38 | Cc1ccc(S(=O)(=O)/N=C(\CCl)N2CCOCC2)cc1 | 72.3% (active)
39 | Cc1c(C2=CCN(S(=O)(=O)c3ccc(Br)cc3)CC2)c2ccccc2n1C | 0.5%
40 | CCOc1cccc(NC(=O)C2CC(=O)N(C)C(=Nc3cccc(F)c3)S2)c1 (stereo unspecified) | 73.6% (active)
41 | CN(C)c1ccc(/C=C/c2nc3ccccc3s2)cc1 | -3.1%
42 | CC(/C=C\c1cccnc1)=C/C(=O)O | -5.6% and -22.2%
43 | COc1ccc(/C=C/C(=O)Nc2cc(C)nn2-c2nc3ccccc3[nH]2)cc1 | 17.4%
44 | O=C(c1n[nH]c(=O)c2ccccc12)N1CCN(Cc2ccc3c(c2)OCO3)CC1 | 3.4%

Row | SMILES | inhibition
45 | Oc1c(N=Nc2ccccn2)ccc2ccccc12 | 96.4% (active)
46 | COc1ccc(O)c(/C=N/NC(=S)Nc2cccc(S(=O)(=O)N(C)C)c2)c1 | -37%
47 | Oc1ccccc1C1Nc2cccc3cccc(c23)N1 | 7.9%
48 | CCCCCCN1C2=NCCN2c2ccccc21 | -24.5%
49 | COc1ccc2nc(N/C(N)=N/C(=S)Nc3cccc(C)c3)nc(C)c2c1 | 51.4% (active)
50 | CCn1cc(C(=O)OCC(=O)c2cc(C)n(-c3ccccc3)c2C)c(=O)c2ccc(C)nc21 | 6.2%
51 | O=C(NCc1ccccc1)C1CCN(c2nc(-c3ccccc3)nc3c2CCC3)CC1 | 15.8%
52 | Clc1ccc(-n2ncc3c(N4CCCCCC4)ncnc32)cc1 | 78.4% (active)
53 | CSCCC(NC(=O)c1ccccc1)C(=O)Nc1ccc(C)cc1 (stereo unspecified) | 1.6%
54 | COC(=O)c1ccc(COc2ccc(/C=C/C(=O)c3ccc(OC)c(CSCC(=O)O)c3)cc2OC)cc1 | 49.5% (active)
55 | Cc1ccnc(SCC(=O)n2c3c(c4ccccc42)CC(C)CC3)n1 (stereo unspecified) | 8.4%
56 | CCOc1ccc(CN(C)c2nc(-c3cccnc3)nc3ccccc23)cc1OC | 55.2% (active)
57 | CCNC(=O)Cc1c(OC)ccc2cc(Br)ccc12 | -58.1%
58 | Cc1ccc(S(=O)(=O)N2Cc3ccccc3CC2C(=O)Nn2cnnc2)cc1 (stereo unspecified) | -8.2%
59 | CC(=O)c1ccc(OCC(=O)NC(=O)NC2CCCCC2)cc1 | 6.2%
60 | CC(=O)/C(C#N)=C1\NC(=O)C(Cc2ccc(C)c(Cl)c2)S1 (stereo unspecified) | 26.5%
61 | Cc1ccc(-c2nc(C=Nc3ccc(O)cc3)c(O)o2)cc1 | 57.6% (active)
62 | O=C1OCCN1c1c(-c2ccccc2)c(-c2cccs2)nc2c(-c3ccccc3)cccc12 | 66% (active)
63 | CCc1ccccc1NC(=S)NCCSc1ccc(Cl)cc1 | -3.7%
64 | Cc1ccc2nc(-c3cc(-c4ccccc4)no3)cn2c1 | -4.9%
65 | O=C1NCCc2c1[nH]c1c(Cl)ccc(Cl)c21 | 79.2% (active)
66 | Cc1c(CCO)c(=O)[nH]n1S(=O)(=O)c1ccc(F)cc1 | -15.6%
